The list is not random: actives were taken first. Their share in the collection is about 15%.
Sm TGR inh: inhibitors of Schistosoma mansoni thioredoxin glutathione reductase; Q962Y6; purified TGR, DTNB reduction, TNB absorbance 405 nm; Potency, µM (series often up to 114 µM), for inactives: top-dose activity change, negative = inhibition, actives largely listed as inhibitors; hit rate 3% among 360,000; further: potency means the concentration at half of the fitted maximal effect; on the % scale 0 is the no-effect control and ±100 the full control effect; nearly all actives have a fitted effect of over 60% in size
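Kinetic colorimetric format: TGR-catalysed, NADPH-driven DTNB reduction monitored via TNB absorbance. Enzyme dispensed at 20 nM; compound exposure 15 min at room temperature before reaction start.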
Pf growth 96h: P. falciparum growth inhibition at 96 hour, primary screen for plastid delayed-death inhibitors | P. falciparum luciferase reporter growth, 96 h | Potency, µM (top dose mostly 28.7 µM), for inactives: at the highest dose activity change, negative = inhibition, actives largely listed as inhibitors | hit rate 6.9% among 320,000; further: potency means the concentration at half of the fitted maximal effect; on the % scale 0 is the no-effect control and ±100 the full control effect
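Parasite growth measured via integrated firefly luciferase reporter in P. falciparum. Infected erythrocytes at 2% hematocrit, 0.05% parasitemia final were treated 96 hours at 37 C under 5% CO2, and luminescence was read.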
HCV inhibitor: inhibitors of hepatitis C virus infection; Huh7.5.1 HCVcc-Cre infection, luciferase reporter, 44 h; Potency, µM (titrated, usually from 41.8 µM), inactives show at the highest dose activity change, negative = inhibition, actives largely listed as inhibitors; AID 651820; hit rate 3.4% among 340,000; further: potency means the concentration at half of the fitted maximal effect; on the % scale 0 is the no-effect control and ±100 the full control effect
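Luciferase read-out (15 sec integration) after a 15 min room-temperature substrate step quantifies HCVcc-Cre infection. Cells, 1,000 per well, had compound added 4 h post-plating, then virus at ~0.5 moi, and were cultured 44 h.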
SARS PLpro yeast: blocks SARS-CoV papain-like protease in a yeast assay | hit rate 0.19% among 330,000 | Potency, µM (series often up to 32.9 µM), for the others: at the top dose activity, positive = growth rescue, hits mostly activators | S. cerevisiae expressing SARS-CoV PLpro, growth rescue | AID 485353; calls by dose curve; further: potency means the concentration at half of the fitted maximal effect; 0% is about no effect; nearly all actives have a fitted effect of over 55% in size
Pf growth 48h: inhibits P. falciparum growth in the first generation, 48 h; hit rate 5.9% among 310,000; AID 504832; P. falciparum luciferase growth in erythrocytes, 48 h; Potency, µM (series often up to 28.7 µM), inactives show at the top dose activity change, negative = inhibition, actives largely listed as inhibitors; further: potency means the concentration at half of the fitted maximal effect; on the % scale 0 is the no-effect control and ±100 the full control effect
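Luminescence readout; reporter = integrated firefly luciferase in P. falciparum. RBC culture at 2% hematocrit, 0.1% parasitemia final, 37 C/5% CO2; decreased signal taken as growth inhibition.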
HCMV antiviral: inhibitors of human cytomegalovirus; hit rate 4.5% among 410,000; activity change, negative = inhibition, % at 57.5 µM; HFF cells, HCMV-luciferase reporter, 72 h; hits give low values; in the data active means activity change below about -60%; inconclusive means no clear call, values can overlap the other calls; inactive means above about -39%; further: on the % scale 0 is the no-effect control and ±100 the full control effect
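Two compound doses tested in HFFs infected with HCMV-luciferase, MOI 1 PFU/cell, 72 h at 37C. Lysate luminescence read with OneGlo; data normalized against buffer-only and 10uM Salinomycin inhibitor controls.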
Starred values were filed as active, the others as inactive; i = inactive; ? = inconclusive; / = no result shown; [ ] = remark or other dose. Unless noted, the call rests on the fitted dose curve; in most records, active means well fitted curve in the direction sought with a large enough effect; inconclusive means small, poorly fitted or top-dose-only effect, or another doubt; inactive means no such curve, though single readings can be large; an effect the other way counts as inactive or inconclusive.

SMILES	Sm TGR inh	Pf growth 96h	HCV inhibitor	SARS PLpro yeast	Pf growth 48h	HCMV antiviral
Cn1c(=O)n(C)c2cc([N+](=O)[O-])c(N3CCN(C(=O)c4ccccc4)CC3)cc21	-32%	55%	?	-2%	?	-35
COc1cc(N2CCCC2)c(OC)cc1C=O	-15%	-30%	11µM*	-3%	9%	?
Cc1nnnn1/C(=C\c1ccccc1)C(=O)OCC(=O)Nc1ccc(Cl)cc1F	-9%	18%	?	-4%	?	-95*
c1cc2c(c(NCc3ccncc3)c1)CCCC2	-1%	/	?	-8%	10µM*	-26
COc1ccc2cc(C(=O)/C=C/c3cc(OC)c(O)c(OC)c3)ccc2c1	-35%	?	?	-1%	?	-33
O=C(NC1CCCC1)C(c1ccc(O)cc1)N(CC1CCCO1)C(=O)C1COc2ccccc2O1 (configuration not stated)	1%	15%	-7%	1%	?	-22
CCC(=O)N1c2ccccc2CC1C(=O)NCCc1ccccc1OC (configuration not stated)	-3%	/	/	/	/	24
COc1ccc(CN2CCCC(N3CCN(c4ccc(OC)cc4)CC3)C2)cc1 (configuration not stated)	-6%	-15%	-1%	-2%	-34%	-6
CC(=O)NC12CC3CC(C1)CC(C(=O)Nc1nccs1)(C3)C2	-3%	6.6µM*	11%	2%	?	36
CN(c1ccccc1)S(=O)(=O)c1cccc(NC(=O)COc2ccccc2)c1	-1%	?	10µM*	-6%	?	-9
N#Cc1ccc(Oc2nc(Nc3ccc(F)cc3)nc(N3CCCC3)n2)cc1	1%	4.1µM*	-5%	15%	/	17
Cc1sc2cc3c(c(C(=O)c4ccccc4)[n+]2c1C)-c1cccc2cccc-3c12	-8%	0.33µM*	10µM*	-77%	0.83µM*	-100*
COc1ccc(N2CCN(C(=O)c3cc(S(=O)(=O)N4CCC(C)CC4)cn3C)CC2)cc1	-4%	/	/	/	/	12
CCc1nn(CC(=O)NCCOC)c(=O)c2cc3cc(F)ccc3n12	-4%	/	/	/	/	-4
CC(C)c1ccc(C(C(=O)NC2CCCCC2)N(C(=O)c2ccccn2)c2cccnc2)cc1 (configuration not stated)	-1%	?	7%	0%	10µM*	-37
COc1ccc(C2C=C(c3cccs3)Nc3nc(CCCO)nn32)cc1 (configuration not stated)	40µM*	19%	/	-3%	0%	/
CCC1CN(C(=O)N2CCC(C(=O)NCCC3=CCCCC3)CC2)c2ccccc2O1 (configuration not stated)	0%	/	/	/	/	?
Cc1nc(SCC(=O)Nc2nc3ccccc3s2)c(C#N)c(C)c1C	-22%	?	?	13%	-71%	-94*
Nc1c(C(=O)c2ccc(Cl)cc2)sc2nsc(SCCN3CCOCC3)c12	-18%	5%	?	-1%	-9%	-15
CCc1cccc(NC(=O)c2sc3nc[nH]c(=O)c3c2C)c1	11%	/	/	/	/	31
C=CCOC(=O)C1=C(C)NC(SCC(=O)Nc2nccs2)=C(C#N)C1c1cccs1 (configuration not stated)	-19%	4.1µM*	?	-7%	4.7µM*	?
Cc1cc(C)cc(N2C(=O)CN(Cc3ccccc3)C2=S)c1	11%	4.7µM*	0%	-2%	15µM*	17
c1ccc2c(c1)nnn2-c1ncnc2sc3c(c12)CCCC3	13%	3.3µM*	/	7%	0%	?
N#CC1(NC(=O)CSc2nc3ccccc3s2)CCCCC1	-1%	-15%	?	-3%	?	-11
Cc1ccc(NC(=O)/C(C#N)=C/c2cc(C)n(-c3ccc(N4CCOCC4)c([N+](=O)[O-])c3)c2C)c(C)c1	0%	12µM*	?	-2%	?	-7
SMILES	Sm TGR inh	Pf growth 96h	HCV inhibitor	SARS PLpro yeast	Pf growth 48h	HCMV antiviral
COc1ccc(NC(=O)Cc2nn(C)c(=O)c3ccccc23)c2ncccc12	2%[11.4 µM]	/	/	-3%	/	/
CCCCCCOc1ccc(/C(C)=N/NC2=NCCN2)cc1	1%	-8%	11µM*	-7%	?	-96*
c1ccc(COc2ccc(-c3cc4nc(NCCN5CCOCC5)ccn4n3)cc2)cc1	/	/	/	/	/	-62*
COc1cccc(C(=O)Nc2cc(-c3ccccc3)no2)c1	1%	/	/	/	/	94
COc1ccc2cc3cc(C(=O)NCc4ccc(C)cc4)oc3nc2c1	7%	/	/	/	/	-21
CCC(C)(C)n1nnnc1C(c1ccc(O)c(OC)c1)N1CCc2ccccc2C1 (configuration not stated)	0.25µM*	0%	17%	-4%	38%	-17
CCC1=C(c2ccc(C)cc2)S(=O)(=O)N=C1N1CCC(C(=O)Nc2ccccc2F)CC1	-12%	/	/	/	/	-4
CC[C@H]1OC(=O)[C@H](C)[C@@H](O[C@H]2C[C@@](C)(OC)[C@@H](O)[C@H](C)O2)[C@H](C)[C@@H](O[C@@H]2O[C@H](C)C[C@H](N(C)C)[C@H]2O)[C@](C)(O)C[C@@H](C)CN(C)[C@H](C)[C@@H](O)[C@]1(C)O	/	0.13µM*	?	/	13µM*	-11
Cc1nc2sc(C(c3ccccc3)N3CCOCC3)c(O)n2n1 (configuration not stated)	-5%	-21%	-2%	0%	-7%	-2
CCOC(=O)C1(C)CCCN(C(=O)c2ccc(OC(F)F)cc2)C1 (configuration not stated)	/	/	/	/	/	25
c1ccc(-c2nc(N3CCCCCC3)c3ccccc3n2)nc1	-8%	/	1.6µM*	-8%	0.83µM*	-99*
O=C(COC(=O)c1ccc(O)cc1)NC1CCCCCCC1	/	/	/	/	/	-31
COC(=O)c1ccccc1NC(=O)c1noc2c1CCC2	-22%	1µM*	?	1%	3.3µM*	28
Cc1cc(C)n(-c2nc3ccccc3c(=O)n2OCC(C)C)n1	-11%	8%	14%	1%	18%	?
COc1ccc(C2CC(c3ccccc3)=NN2C(=O)COC(=O)c2nc3nccc(C)n3n2)cc1 (configuration not stated)	2%	4%	-12%	0%	1%	27
COc1cc2c(cc1OC)C(COc1ccccc1OC)N(C(=O)c1ccccc1OC)CC2 (configuration not stated)	-4%	/	/	/	/	-106*
O=C(CN1C(=O)CSc2ccc(S(=O)(=O)N3CCCCC3)cc21)NCc1ccccc1	-9%	4.1µM*	-10%	-1%	-15%	-3
COc1ccc(N(CC(=O)NCCc2ccc(Cl)cc2)S(=O)(=O)c2c(C)[nH]c(=O)[nH]c2=O)cc1	0%	?	19%	-3%	-23%	-34
COc1ccc(S(=O)(=O)CCC(=O)N2c3ccccc3CC2C)cc1 (configuration not stated)	-26%	10%	-10%	-3%	-25%	29
O=C(Cn1nc(C(F)(F)F)c2c1CCC2)Nc1ccc(Cl)cc1	-2%	/	/	/	/	-33

Bioassay records (PubChem BioAssay)
